PubChem BioAssay (Tox21)
Inconclusive results are not listed. A number with no mark means an inactive call. The call rests on the fitted dose curve; in most records, active means well fitted activation curve with a large enough effect in the signal ratio in the repeat runs, with a control signal flat (not every such curve was filed as active); inconclusive means weak or mixed curves; inactive means flat fitted curve, though single readings scatter; the % refers to the signal ratio.

Assay: qHTS assay for small molecule activators of the heat shock response signaling pathway (AID 743210)
Conditions: HeLa HSE-bla reporter, beta-lactamase ratio, 5 h; series mostly up to 62.6 µM; activation: at the top concentration
From the text: U.S. Tox21 Program National Center for Advancing Translational Sciences [NCATS] NIH Chemical Genomics Center [NCGC] U.S. Environmental Protection Agency [EPA] National Institutes of Environmental Health Sciences [NIEHS] National Toxicology Program [NTP] U.S. Food and Drug Administration [FDA] Tox21 Assay Overview: Various chemicals, environmental and physiological stress conditions may lead to the activation of heat shock response/ unfolded protein response (HSR/UPR). There are three heat shock transcription factors (HSFs) (HSF-1, -2, and -4) mediating transcriptional regulation of the human HSR. To identify the compounds that activate HSR signaling, HSE-bla HeLa cell line (Invitrogen, Carlsbad, CA, USA) containing a beta-lactamase reporter gene under the control of the heat shock response elements was used to screen the Tox21 10K compound library.
Tox21 Assay Protocol Summary: The CellSensor HSE-bla HeLa cells (Invitrogen, Carlsbad, CA, USA) were dispensed at 1500 cells/6uL/well into 1536-well black wall/clear bottom plates using a Multidrop combi (Thermo Fisher Scientific, Waltham, MA) dispenser. After the assay plates were incubated at 37 C and 5% CO2 overnight, 23 nL of compounds dissolved in DMSO, positive controls or DMSO only was transferred to the assay plate by a Pintool station (Kalypsys, San Diego, CA). The plates were incubated at 37 C for 5 h. After 1 uL of LiveBLAzerTM B/G FRET substrate was added using a Flying Reagent Dispenser (Beckman Coulter, Indianapolis, IN, USA), the plates were incubated at room temperature for 2.5 h, and fluorescence intensity was measured by an Envision plate reader (PerkinElmer, Shelton, CT).
On the % scale 0 is the no-effect control and ±100 the full control effect.

Compared with `CCCCCCCC/C=C\CCCCCCCC(=O)OCC`, `CCCCCCCCCOS(=O)(=O)O` is lower in “activation” value: 2.32% for the first, -0.554% for the second.

Going from `COc1ccnc(CS(=O)c2nc3ccc(OC(F)F)cc3[nH]2)c1OC` (stereo not given) to `COc1cc2nc(N(C)CCCNC(=O)C3CCCO3)nc(N)c2cc1OC` (stereo not given), the “activation” value falls from 1.85% to -0.25%.

Going from `NS(=O)(=O)c1ccc(N2CCCCS2(=O)=O)cc1` to `Nc1ccccc1S(=O)(=O)c1ccccc1`, the “activation” value rises from 0.379% to 0.892%.

First: CC(=O)c1cccc([N+](=O)[O-])c1
Second: Nc1cccc([N+](=O)[O-])c1
The “activation” value of the first is higher: -0.0843% for the first, -1.83% for the second.

Compared with `C=CC1CC2C=CC1C2` (stereo not given), `CCCCC(CC)CN1C(=O)C2C3C=CC(C3)C2C1=O` (stereo not given) is higher in “activation” value: -0.0496% for the first, 2.3% for the second.

Compared with `CCOc1ccc(N)c([N+](=O)[O-])c1`, `CCOC(=O)NCCOc1ccc(Oc2ccccc2)cc1` is higher in “activation” value: -1.63% for the first, 1.52% for the second.

Compared with `CN(C)CCCN1c2ccccc2Sc2ccccc21`, `CC(=O)c1ccc2c(c1)N(CCCN(C)C)c1ccccc1S2` is lower in “activation” value: 0% for the first, -1.76% for the second.

First: CN(C)c1ccc(C(c2ccccc2)c2ccc(N(C)C)cc2)cc1
Second: CN1CCN(C(c2ccccc2)c2ccccc2)CC1
The “activation” value of the first is higher: 2.54% for the first, 0.0403% for the second.

First: OC[C@H]1O[C@@H](OCCc2ccc(O)cc2)[C@H](O)[C@@H](O)[C@@H]1O
Second: CCO[C@H](Cc1ccc(OCCc2ccc(OS(C)(=O)=O)cc2)cc1)C(=O)O
The “activation” value of the first is lower: -1.21% for the first, -0.758% for the second.

Compared with `COc1ccc(S(=O)(=O)N2C(=O)[C@@](c3ccccc3OC)(N3C[C@H](O)C[C@H]3C(=O)N(C)C)c3cc(Cl)ccc32)c(OC)c1`, `CC(=O)c1ccc2c(c1)N(CCCN1CCC(CCO)CC1)c1ccccc1S2` is higher in “activation” value: -1.45% for the first, -0.272% for the second.

First: CNCCCN1c2ccccc2CCc2ccccc21
Second: CNCCCCOc1ccccc1Cc1ccccc1
The “activation” value of the first is higher: 3.2% for the first, 0% for the second.

First: C=CCOc1ccccc1OCC(O)CNC(C)C (stereo not given)
Second: CC(C)Cc1ccc(C(C)C(=O)OCc2ccccn2)cc1 (stereo not given)
The “activation” value of the first is higher: 0.719% for the first, -0.0923% for the second.

Compared with `CCCCCCOC(=O)NC(=N)c1ccc(NCc2nc3cc(C(=O)N(CCC(=O)OCC)c4ccccn4)ccc3n2C)cc1`, `CC(C)(COC(=O)c1ccccc1)COC(=O)c1ccccc1` is lower in “activation” value: 2.43% for the first, 0.0572% for the second.

Going from `Nc1cc(C(=O)O)c(O)c(S(=O)(=O)O)c1` to `O=C(Nc1ccccc1)c1ccccc1O`, the “activation” value rises from 0.0744% to 5.61%.

Going from `CCN(CC)CCOC(=O)C(Cc1cccc2ccccc12)CC1CCCO1` (stereo not given) to `O=C(OCCc1ccccc1)c1ccccc1`, the “activation” value rises from -0.607% to 0.0977%.

First: Cc1oc2c(NC(=O)c3c(Cl)cccc3Cl)cccc2c1C(C)(C)O
Second: CCOC(=O)c1cccnc1
The “activation” value of the first is lower: -2.11% for the first, 1.61% for the second.

For `C[N+](C)(C)CCOC(=O)CCC(=O)OCC[N+](C)(C)C`, the “activation” value was -1.23%.

First: CCCCC(CC)COC(=O)COc1ccc(Cl)cc1Cl (stereo not given)
Second: C=C(C)C(=O)OCCOCC
The “activation” value of the first is lower: -0.223% [at 81.1 µM] for the first, 0.693% [at 81.1 µM] for the second.

Going from `O=[N+]([O-])c1cccc(S(=O)(=O)O)c1` to `C=C(C)C(=O)OCC`, the “activation” value falls from 0.149% [at 81.1 µM] to -1.76% [at 81.1 µM].

Work on `NC(N)=NCCC[C@H](N)C(=O)O` yielded an activation of 0.502% [at 5.95 µM].

In the case of `Cc1[nH]c(C)c(Cl)c(=O)c1Cl`, the “activation” value is reported as -0.296% [at 29.1 µM].

In the case of `C/C=C/C(=O)CC`, the activation is reported as -0.278% [at 13.2 µM].
